The text below walks through data of PubChem BioAssay (NCATS).

Structures are written as SMILES. Inconclusive results are not listed. A call without a number means that no potency is given here. A number with no mark means an inactive call. Calls of active or inactive are those of the source. The call rests on the fitted dose curve; in most records, active means well fitted cell-killing curve with a large enough effect; inconclusive means small, poorly fitted or top-dose-only effect; inactive means no such curve, though single readings can be large or run the other way.
Potency means the concentration at half of the fitted maximal effect.

This test in a line: qHTS of pediatric cancer cell lines to identify multiple opportunities for drug repurposing: Primary screen for SJ-GBM2 cells (AID 1347091). As to conditions: SJ-GBM2 viability, CellTiter-Glo luminescence, 48 h; series mostly up to 46 µM. An excerpt:
Drug repurposing or repositioning has been offered as a strategy for drug development in oncology programs. This approach has special potential for childhood cancers and other rare or orphan diseases, where the expected return on new drug development has been a disincentive to pharmaceuticals.
In this project we exploit the poly-pharmacology of drugs to discover new indications via phenotypic screening of a panel of 19 well-characterized cell lines derived from solid tumors seen in children and adolescents. The goal is to identify approved drugs with previously unrecognized anticancer properties that has the potential to reveal new mechanisms and biological processes involved in carcinogenesis or drug resistance. We employed a titration-based paradigm (quantitative high-throughput screening or qHTS), where all compounds were tested at multiple concentrations for their effect on cell viability. Concentration-response curves (CRCs) were derived directly from the primary screen, and both potency and efficacy values were used to identify compounds with robust bioactivity profiles. We screened the NIH Chemical Genomics Center (NCGC) Pharmaceutical Collection (NPC) and Mechanism Interrogation Plate (MIPE) small molecule collections of approved and investigational compounds against these cell lines; and measured metabolically active cells after 48 hours of compound treatment as a proxy for cell viability.
Assay Submitter: Nathalia J. Martinez, National Center for Advancing Translational Sciences, National Institutes of Health, Rockville, MD, USA; email: natalia.martinez@nih.gov
[1] Shen, M et al. Quantitative high-throughput phenotypic screening of pediatric cancer cell lines identifies multiple opportunities for drug repurposing. Oncotarget 2017 Dec 19;9(4):4758-4772. PMID 29435139.
The cells were obtained from University of North Carolina (UNC), Pediatric Preclinical Testing Program (PPT), and Coriell Institute (CI).
qHTS cell viability assay:
Cells were assayed in growth media at a density of 500-1,000 cells/well. Five microliters of cells were dispensed into 1,536-well, white, solid-bottom, TC-treated plates (Greiner Bio One) using a multidrop dispenser and incubated at 37 degrees C, 5% CO2, under a humidified atmosphere for 5 hours. Twenty-three nanoliters of compounds and controls (neutral control DMSO or positive control bortezomib at final concentration of 2.3 µM) were subsequently transferred by Kalypsys pintool. For primary screens, the MIPE collection was tested at 11-point dilutions (final concentrations range from 0.78 nM to 46 µM) and the NPC collection at 8-point dilutions (final concentrations range from 0.59 nM to 46 µM). Compounds tested in follow-up screens were assayed at 11-point dilutions. Cells were incubated for 48 hours, followed by addition of 3 uL of CellTiter-Glo (Promega). After a 15 min incubation at room temperature, samples were analyzed for luminescence intensity using a ViewLux High-throughput CCD imager equipped with clear filters.
Background: In qHTS, concentration-response curves come from the screen itself.
For the molecule `CCCCCCCCCCCCCCC[C@H](O)[C@@H](N)CO`, the Potency entry is “inactive”. In the case of `NC1CCN(c2nc3c(cc2F)c(=O)c(C(=O)O)cn3-c2ccc(F)cc2F)C1` (stereo not given), the Potency result is “inactive”.

As for `C=C[C@H]1CN2CC[C@H]1C[C@H]2[C@H](O)c1ccnc2ccc(OC)cc12`, the Potency result was “inactive”. As to `OC[C@H]1O[C@@H](Oc2ccc(O)cc2)[C@H](O)[C@@H](O)[C@@H]1O`, the Potency result is “inactive”.

For the molecule `Cc1ccccc1OCC(O)CO` (stereo not given), the Potency entry is “inactive”.

Consider `CC(C)[N+](C)(C)CC(O)COc1cccc2ccccc12` (stereo not given), for which the Potency result is “inactive”.

Take `CN(CCCN1c2ccccc2CCc2ccccc21)CC(=O)c1ccc(Cl)cc1`: the Potency entry was “inactive”.

Turning to `C[N+]12CCC(CC1)C(OC(=O)C(O)(c1ccccc1)c1ccccc1)C2` (stereo not given), the Potency entry is “inactive”. The same measure, in the same setting: in the case of `CCOc1ccccc1C(N)=O` it was “inactive”; in that of `Cc1cc(C)cc(OCC2CNC(=O)O2)c1` (stereo not given), “inactive”; in that of `O=C1C(O)=C(O)C(=O)C(O)=C1O`, “inactive”. Same read-out and setting: in the case of `O=C(Nc1cccc(C2=NCCN2)c1)Nc1cccc(C2=NCCN2)c1` it was “inactive”; in that of `CCCCC(CC)COC(=O)/C=C/c1ccc(OC)cc1` (stereo not given), “inactive”.

In the case of `COc1cc(C(=O)NCc2ccc(OCCN(C)C)cc2)cc(OC)c1OC`, the Potency entry is “inactive”. Regarding `CCCCNC(=O)NS(=O)(=O)c1ccc(N)cc1`, the Potency entry is “inactive”.

Consider `c1ccc(CC2=NCCN2)cc1`, for which the Potency entry is “inactive”. Same read-out and setting: next, `COc1cc(O)c(C(=O)c2ccccc2)cc1S(=O)(=O)O`: “inactive”. Same read-out and setting: next, `Nc1ccc(S(=O)(=O)NCc2ccccc2)cc1`: “inactive”; `COc1cc([C@H]2Oc3cc([C@H]4Oc5cc(O)cc(O)c5C(=O)[C@@H]4O)ccc3O[C@@H]2CO)ccc1O`: “inactive”; `C[C@H]1[C@H]2CC[C@H]3[C@@H]4CC=C5C[C@@H](N(C)C)CC[C@]5(C)[C@H]4CC[C@]23CN1C`: “inactive”. Still for that read-out and setting: in the case of `CCN1CCCC(OC(=O)C(c2ccccc2)c2ccccc2)C1` (stereo not given) it was “inactive”.

Regarding `Cc1ccc2c(Br)cc(Br)c(O)c2n1`, the Potency was 13.3 µM (active). On to `N=C(N)N1CCc2ccccc2C1`, for which the activity change, negative = cytotoxic was 1.07% [at 4.84 µM]. With `CO[C@]12C[C@@H](COC(=O)c3cncc(Br)c3)CN(C)[C@@H]1Cc1cn(C)c3cccc2c13`, the Potency result was “inactive”. Still for that read-out and setting: in the case of `CC1=C(C(=O)O)N2C(=O)[C@@H](NC(=O)[C@H](N)c3ccccc3)[C@H]2SC1` it was “inactive”. As for `OC(C#CCN1CCCC1)(c1ccccc1)c1ccccc1`, the Potency result was “inactive”.

With `CC(=O)NC(=O)c1ccccc1O`, the Potency result was “inactive”.

`CCC1NC(=O)c2cc(S(N)(=O)=O)c(Cl)cc2N1` (stereo not given): the Potency result was “inactive”. The same measure, in the same setting: next, `Cc1cccc(C)c1NC(=O)c1ccccc1C(=O)O`: “inactive”. Take `CCOc1ccccc1OCCN[C@H](C)Cc1ccc(OC)c(S(N)(=O)=O)c1`: the Potency entry was “inactive”. Same read-out and setting: in the case of `CC1CCc2c(N3CCC(O)CC3)c(F)cc3c(=O)c(C(=O)O)cn1c23` (stereo not given) it was “inactive”; in that of `Cc1cc(CC(=O)O)c(C)n1-c1ccc(Cl)cc1`, “inactive”.

In the case of `O=C(CCN1CCN2CCCC2C1)N1c2ccccc2Sc2ccc(Cl)cc21` (stereo not given), the Potency result was “inactive”. Still for that read-out and setting: next, `O=C(NC1CCN(CCc2c[nH]c3ccccc23)CC1)c1ccccc1`: “inactive”.

`O=C(O)CCc1nc2ccccc2[nH]1`: the Potency entry was “inactive”. As to `CC1(COc2ccc(CC3SC(=O)NC3=O)cc2)CCCCC1` (stereo not given), the Potency result is “inactive”. Turning to `COc1cc(C(=O)N2CCCCCCC2)cc(OC)c1OC`, the Potency result was “inactive”.

With `CC(C)NCC(O)c1ccc2ccccc2c1` (stereo not given), the Potency result is “inactive”.

`CC(=O)NCCCCCC(=O)O`: the Potency entry was “inactive”. Same read-out and setting: next, `C#C[C@]1(O)CC[C@H]2[C@@H]3CCC4=CC(=O)CC[C@@H]4[C@H]3CC[C@@]21CC`: “inactive”.
